Changes are numbered by the printed parent chain. In all, about 5,800 sequences were measured (“enrichment r”: median about 0.54, highest 2% from about 16 on). Shown is part of a subset that was picked to be rich in the highest values.
B1: chr8:72021249:72022905:-|three_prime_utr|ENSG00000104321|control|control|control (ssRNA)
RNA: GGGAGUUCUACAGUCCGACGAUCGCAGAUAUGUUCAAAUUGGACUGGACUUUGAUGAGAUAUAAUCUCAUUAUUUGAAUGGGUAGAAAAUGAAUUUGCUAGAACACACAUUUUUAAUGAAAAGAAGUAAUAAAUGUAACUAUUCAACAGAGGAUUGAGCAUCA
B2: chr1:67413009:67413110:-|3pUTR|ENSG00000142864|unk|total|mutant (ssRNA)
RNA: GGGAGUUCUACAGUCCGACGAUCCUGAAUUUUAUCUGUUUUAAAAAUGAACUUCUCCCGCUACACAGAAGUAACAAAUAUGGCCGUCAGUUUUGUAUUCCGAAAUGUAUUGGCCGCAGGGAUGUUUUCAUAAUUUUCAGAGAUCAACAGAGGAUUGAGCAUCA
B3: chr18:2804133:2804242:+|3pUTR|ENSG00000101596|unk|FALSE|unique (ssRNA)
RNA: GGGAGUUCUACAGUCCGACGAUCGGUUAAAGAGAAAUGACUUUUUAGGAACUAGACUUGAACGUAUAAUUAAUAUGUGGAACUAGUUUGCUUUUAUAAUUCAUUGUAUCAAGAAGGAGUCAUGUUUUAAAUCCAAGGCAUUGACAACAGAGGAUUGAGCAUCA
B4: chr1:67413009:67413110:-|3pUTR|ENSG00000142864|unk|FALSE|unique (ssRNA)
RNA: B2 RNA with C83U, C84A, C99U, C100A, C113U, C114A
B5: chr7:152122106:152122213:+|3pUTR|ENSG00000178234|unk|FALSE|unique (ssRNA)
RNA: GGGAGUUCUACAGUCCGACGAUCAGUGGUUUUUAUCUGAUCAGGAACUUGUCAUGAUUUCCUUUCUUAGACUUCAUAGGAGAUAGUGCUUUAAAAAAAAAAAAAACUUCUAUUAUUUGUUUAGUAUGUUGUAAGUAGAUCAUUCAACAGAGGAUUGAGCAUCA
B6: chr2:112659350:112659462:+|CDS|ENSG00000144136|unk|FALSE|unique (ssRNA)
RNA: GGGAGUUCUACAGUCCGACGAUCCUUGCCAAGGUGGGAGAUUGCAUGGGAGACUCCGGUGACAAACCCUUAAGGCGCAAUAAUAGCUAUACUUCCUAUACCAUGGCAAUAUGUGGCAUGCCUCUGGAUUCAUUCCGUGCCAAACAACAGAGGAUUGAGCAUCA
B7: chr12:49763637:49763739:+|3pUTR|ENSG00000139644|msi1_unk|total|mutant (ssRNA)
RNA: GGGAGUUCUACAGUCCGACGAUCAUGUGUAUCAAGGUACAGCAUCGCCGGGUUCCCCUAAACUUGCCCUGUUUUUGUUUUUUCCGUUUGUUAUCCCCUUACUGAGCGGCCUCUACCCGGUGGCUGUGAUUAAAUGUCCCAAGCCAACAGAGGAUUGAGCAUCA
B8: chr20:17613772:17613873:-|3pUTR|ENSG00000125844|unk|total|mutant (ssRNA)
RNA: GGGAGUUCUACAGUCCGACGAUCAGCCCCGUGGGUGUGUGGGAGGCCGGGCGCUCUGGGGUCUGUCUGUCAGUGCAAUCGUUCCGUGUUUUUUCAGUGGGGCGGGGCGGGAAGCGGGUGGGACCGGGCAGCCAGUUCUCAAAGCAACAGAGGAUUGAGCAUCA
B9: chr4:48851844:48851957:+|CDS|ENSG00000109180|unk|FALSE|unique (ssRNA)
RNA: GGGAGUUCUACAGUCCGACGAUCAUAUGACUCAAGUGUGAGUGGUCAAUCAUCUUUUGUGACAUCCCCAGCAGCAGACAACAUAGAAAUGCUUCCUCAUUAUGAGCCAAUUCCAUUCAGUUCUUCUAUGAAUGAAUCUGCUCCCAACAGAGGAUUGAGCAUCA
B10: ENSG00000107863:be:win_2201|CDS|ENSG00000107863|bound_else_gene|NA|bound_elsewhere_windowed (ssRNA)
RNA: GGGAGUUCUACAGUCCGACGAUCCUGUCAUCCUAAGGGAAAAACCUCCAUCUGGACGCCAGACACCGCAGCCUUUAAGGCAUCAGUCUUACAUCUUGGCAGUAAAUGACCAGGAGACCGGGUCAGACACUACCUGCUGGCUGCCAACAGAGGAUUGAGCAUCA
B11: chr18:55226207:55226308:-|3pUTR|ENSG00000196628|unk|FALSE|unique (ssRNA)
RNA: GGGAGUUCUACAGUCCGACGAUCAUUUUUACAGCCACACAAUUCUUGGCAUGUAUUAAGAAAAAAAAAAAUCCCUGUUCAAGUAGUUUUUCCACCUAUCAGCACUGAGUAAAUGCCAUAAAUCCAUUGAAAUGGUCUAAAUGUCAACAGAGGAUUGAGCAUCA
B12: chr16:21655520:21655610:+|3pUTR|ENSG00000197006|msi1_unk|total|mutant (ssRNA)
RNA: GGGAGUUCUACAGUCCGACGAUCUCUGUGUUCACAAUUACGUGAAGGGAGGACCCUUGGGGACCGCCAUUCUAAAUAUCAUGCCGGAAUUUAAAAAGCCAAAAUACUAAUUAUUUCUUUGCCGUGUGUAAAGGAAUGUUUUUACAACAGAGGAUUGAGCAUCA
B13: ENSG00000151612:stop:overlap|stop_codon|ENSG00000151612|stop_codon|NA|stop_codon (ssRNA)
RNA: GGGAGUUCUACAGUCCGACGAUCCAGGCCUGUUGGAGAAGGAAGCCAGCAGUGAGGGGGAUUGCAAAGUAGAGAGAGGUUGGUAGAACUGUGGACUGUGAAGAGAUCGAGAAUAGCACAGUUAACUAGGCAUUUGCCUUCGGCCAACAGAGGAUUGAGCAUCA
B14: ENSG00000136451:be:win_551|CDS|ENSG00000136451|bound_else_gene|NA|bound_elsewhere_windowed (ssRNA)
RNA: GGGAGUUCUACAGUCCGACGAUCGAGAUGUGUACCAUCUCAAUCGACACAAGCUCUCCCAUUCAGAUGAGAAACCCUUUGAGUGUCCUAUUUGUAAUCAGCGCUUCAAGAGGAAGGACCGGAUGACUUACCAUGUGAGGUCUCCAACAGAGGAUUGAGCAUCA
B15: chr6:134965076:134965177:-|3pUTR|ENSG00000112339|unk|total|mutant (ssRNA)
RNA: GGGAGUUCUACAGUCCGACGAUCAAAGGAACAAUGUGCAAUUGAUAUGUUUUCCGAUGAGAGAGAAAAAUUAAAGCUAAAAUCCGCUGCAAAGAAGUAUUAAUAAUCACCUCUGCAAAAAUUCUAAGUUGCCAACUGGCAAAGCAACAGAGGAUUGAGCAUCA
B16: chr7:111727939:111728040:-|3pUTR|ENSG00000128512|unk|FALSE|unique (ssRNA)
RNA: GGGAGUUCUACAGUCCGACGAUCAAGUGGUAAAUAGUGAUAAAGACUCCUUUUGUACCUUUUUAUGUUCACUUUUUUUUAUAUAGUUUAAUCUUAAAACCAAUACGAUAUUGUCAAACGAUACAAUGUGUGACAAUGUUGUAUCAACAGAGGAUUGAGCAUCA
B17: chr19:811491:811550:+|3pUTR|ENSG00000011304|msi1_unk|FALSE|overlapping (ssRNA)
RNA: GGGAGUUCUACAGUCCGACGAUCUAGCAAUAUUUCCAGUUGACCAAAUAUUCUAAUCUUUUUUCAUUUAUAUGCAAAAGAAAUAGUUUUAAGUAACUUUUUAUAGCAAGAUGAUACAAUGGUAUGAGUGUAAUCUAAACUUCCCAACAGAGGAUUGAGCAUCA
B18: ENSG00000070961:be:win_4601|3pUTR|ENSG00000070961|bound_else_gene|NA|bound_elsewhere_windowed (ssRNA)
RNA: GGGAGUUCUACAGUCCGACGAUCUCAGACUAUCAAACUACAAGAGAACCUUAGUCUUUUUUGUUUUUGUCUAAACAUGUUAGUUUAGUGAUGUCUUGGUGAACUGUGAGUGAACUGUAUUGAUUUUUCUAAUCUUUAGAGACCCAACAGAGGAUUGAGCAUCA
B19: ENSG00000070961:be:win_4651|3pUTR|ENSG00000070961|bound_else_gene|NA|bound_elsewhere_windowed (ssRNA)
RNA: GGGAGUUCUACAGUCCGACGAUCACAUGUUAGUUUAGUGAUGUCUUGGUGAACUGUGAGUGAACUGUAUUGAUUUUUCUAAUCUUUAGAGACCUUCACACAGCAUGAGGGCUGUUGGCAUUUUGAAAAAGGUUAAUAAGUAGACAACAGAGGAUUGAGCAUCA
B20: chr7:111727939:111728040:-|3pUTR|ENSG00000128512|unk|total|mutant (ssRNA)
RNA: B16 RNA with U34C, A35C, U83C, A84C
B21: ENSG00000070961:be:win_4701|3pUTR|ENSG00000070961|bound_else_gene|NA|bound_elsewhere_windowed (ssRNA)
RNA: GGGAGUUCUACAGUCCGACGAUCUUUUCUAAUCUUUAGAGACCUUCACACAGCAUGAGGGCUGUUGGCAUUUUGAAAAAGGUUAAUAAGUAGAAGCAUACAUGUUUUCCUUUUGUUUUUGAAACUUGUUUGUAAACAUAAAUACAACAGAGGAUUGAGCAUCA
B22: chr10:110135209:110135310:+|3pUTR|ENSG00000148700|msi1|total|mutant (ssRNA)
RNA: GGGAGUUCUACAGUCCGACGAUCCUCUCUAUUGGAAGAUUUUUUUAAUGUUCUACAUCAUUUAUGUUGUAUUACAAUGUAUGCCGAAACCGUAACCUGUGAACUAUGCUUUUCCAUAACUUUUUAAAAAUAUAUAUAUCUAAACAACAGAGGAUUGAGCAUCA

Biological target: MSI1 full-length (mouse, UniProt Q61474 1-362)
Assay: nsRBNS (natural sequence RNA bind-n-seq); RBNS binding buffer (assumed for nsRBNS): 25 mM Tris pH 7.5, 150 mM KCl, 3 mM MgCl2, 0.01% Triton X-100, 500 ug/ml BSA, 20 U/ml SUPERase-In, 4 C; UNK is unkempt and MSI1 is Musashi-1; names of the RNAs are library labels; protein concentration not given here; high values mean tight binding

MSI1 full-length, sequence (Q61474 whole entry): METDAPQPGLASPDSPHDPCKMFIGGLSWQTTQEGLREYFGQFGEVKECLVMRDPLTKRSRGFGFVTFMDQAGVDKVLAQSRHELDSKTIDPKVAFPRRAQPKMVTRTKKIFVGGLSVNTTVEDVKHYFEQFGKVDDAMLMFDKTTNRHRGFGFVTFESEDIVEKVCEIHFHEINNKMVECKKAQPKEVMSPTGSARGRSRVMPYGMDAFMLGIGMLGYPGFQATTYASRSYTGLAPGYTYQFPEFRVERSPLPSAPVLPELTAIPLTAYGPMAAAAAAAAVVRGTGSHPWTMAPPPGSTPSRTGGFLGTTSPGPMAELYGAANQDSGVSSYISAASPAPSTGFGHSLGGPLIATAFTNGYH

| Binder | binding signal [enrichment R] |
| --- | --- |
| B1 | 2.75 |
| B2 | 0.413 |
| B3 | 1.24 |
| B4 | 41.4 |
| B5 | 20.2 |
| B6 | 0.737 |
| B7 | 0.481 |
| B8 | 0.811 |
| B9 | 0.341 |
| B10 | 0.283 |
| B11 | 0.374 |
| B12 | 0.282 |
| B13 | 3.25 |
| B14 | 0.307 |
| B15 | 0.346 |
| B16 | 37.8 |
| B17 | 0.9 |
| B18 | 3.69 |
| B19 | 28.3 |
| B20 | 3.05 |
| B21 | 0.664 |
| B22 | 7.3 |
